# Bioassay records from PubChem.
# AI-2 QS mod: Vibrio harveyi AI-2 quorum sensing modulators, primary screen, JMH597 strain, luminescence/OD600 ratio | Vibrio harveyi JMH597 AI-2 luminescence/OD600 ratio, 9 h; active compounds read low; strain lacks LuxN and CqsS sensors; 0 = neutral-control median | activity change, % at 7.5 µM | 0.4% of 300,000 active; in the data active means activity change below about -75%, passing the limit was not always enough;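 further: luminescence divided by OD600 gain over 9 h not by final OD600 alone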
# NTR1 agonist: agonists of human NTR1, primary screen, imaging, U2OS cells, beta-arrestin-GFP, high content | 0.17% of 330,000 active | NTR1-U2OS beta-arrestin-GFP spot imaging, agonist mode | activation, % at 20 µM;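 active means activation at or above 40% of the spot to cytoplasm intensity ratio, with at least 20 cells analyzed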;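 further: 0% = DMSO without peptide and 100% = 100 nM NTR1 peptide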
# Target sequence (P30989 whole entry, looked up): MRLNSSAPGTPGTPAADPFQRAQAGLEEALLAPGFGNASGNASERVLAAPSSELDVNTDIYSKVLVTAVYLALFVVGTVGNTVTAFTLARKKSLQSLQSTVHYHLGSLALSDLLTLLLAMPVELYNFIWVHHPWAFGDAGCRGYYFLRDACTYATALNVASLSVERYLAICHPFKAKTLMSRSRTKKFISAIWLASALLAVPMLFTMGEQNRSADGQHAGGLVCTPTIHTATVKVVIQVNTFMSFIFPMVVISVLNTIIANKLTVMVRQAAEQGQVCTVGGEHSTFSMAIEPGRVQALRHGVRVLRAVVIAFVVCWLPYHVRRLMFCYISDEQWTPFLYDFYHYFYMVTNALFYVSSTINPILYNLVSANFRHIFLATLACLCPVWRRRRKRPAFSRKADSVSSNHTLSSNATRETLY
# Cardio protect: cardioprotection against H2O2-induced cell death, primary screen, uHTS, H9c2 cells, ATPLite luminescence. H9c2 cardiomyocytes, H2O2 injury protection, 2 h. protection from H2O2 cell death, % at 20 µM. 0.63% of 360,000 active;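 active means compounds giving at least 50% protection of heart cells from peroxide-induced death in the single-dose screen, raw or plate-pattern-corrected value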;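 further: 0% = DMSO wells with peroxide and 100% = DMSO wells without peroxide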
# GRIN3A LBD mod: binders of NR3A ligand-binding domain, primary screen, biophysical, differential scanning fluorimetry, uHTS | Glutamate receptor ionotropic, NMDA 3A (GRIN3A) ligand-binding domain | NR3A LBD differential scanning fluorimetry, Tm shift; 0% = protein alone, 100% = glycine-bound protein | Tm shift relative to glycine control, % at 25 µM | 2.5% of 340,000 active;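 active means melting temperature shift of at least 10% of the positive control shift, at one fixed dose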
# SUMO Mot1 rescue: yeast Mot1-301 growth rescue at high temperature, primary screen, SUMOylation pathway inhibitor project, S. cerevisiae, ATP luminescence, 38.5C; 1% of 320,000 active; S. cerevisiae Mot1-301 growth rescue; percent above DMSO median, 100 means doubled; growth rescue, % at 18.8 µM;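 active means every valid replicate shows activation above 250% relative to neutral control wells; inactive means the rest, any valid replicate at or below 250%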;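 further: OY570 slx delta 5 strain wells were the positive control but not used for scaling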
# AHR activator: AHR activators, primary screen, cell-based, luminescence, luciferase reporter, human; AHR-responsive luciferase reporter cells; Aryl hydrocarbon receptor (Homo sapiens), P35869; 2.5% of 320,000 active; activation, % at 5 µM; AID 2796, 2010; in the data active means activation above about 47%;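 further: 0% = vehicle wells and 100% = reference agonist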
# The depositor's hits bear a star; · = not tested or not shown; ! = a repeat was not active. An excerpt weighted towards active compounds, which were near 6.2% of everything screened.
SMILES,AI-2 QS mod,NTR1 agonist,Cardio protect,GRIN3A LBD mod,SUMO Mot1 rescue,AHR activator
CNc1nc(N)c([N+](=O)[O-])c(Nc2cccc(F)c2)n1,21,1,6,4,62,16
O=C(NC(=S)Nc1ccccc1N1CCOCC1)c1ccc(Br)cc1,10,5,1,5,-15,55*
NS(=O)(=O)c1ccc(N/N=C/c2cn(-c3ccccc3)nc2-c2cccs2)c([N+](=O)[O-])c1,8,22,-4,3,-13,-1
C=CCn1cnc2c(c1=O)c1nc3ccccc3nc1n2/N=C/c1cccc(OC)c1,·,·,11,11*,·,·
COc1cc(CNC[C@H]2O[C@@H](n3ccc(N)nc3=O)[C@H](O)[C@@H]2O)ccc1OCc1ccc(C)cc1,·,·,12,·,·,·
COCCOc1ccc(C(F)(F)F)cc1NC(=O)c1ccccc1F,15,1,-8,-3,-11,61*
Cc1ccc(C)c(C(=O)NC(C)c2ccc(-n3ccnc3)cc2)c1 (stereo not given),8,0,2,-1,17,78*
O=C(NC(=S)Nc1ccccc1N1CCCCC1)c1ccccc1,11,12,-7,-2,9,33
COc1cccc(Nc2nc3ccccc3nc2NS(=O)(=O)c2ccc(NC(C)=O)cc2)c1,-1,0,6,22*,-9,-2
CCOc1ccc(C=NNc2ccc(S(=O)(=O)Nc3ccccc3C(=O)O)cc2[N+](=O)[O-])cc1OC,·,1,1,15*,·,-1
CCOc1ccc(OCCSc2ccc(S(=O)(=O)N3CCN(C)CC3)cn2)cc1,·,1,-9,-13,295*,2
C=CCn1c(C)nnc1SCC(=O)Nc1ccccc1C(=O)NC1CC1,·,0,2,0,·,·
COc1ccc(C(=O)COC(=O)c2ccc3c(c2)OCO3)c(OC)c1,·,0,-3,1,52,0
O=C(O)C(Cc1ccccc1[N+](=O)[O-])N1C(=O)c2ccccc2C1=O (stereo not given),·,·,5,0,·,·
COCCCNC(=O)/C(C#N)=C1\N=C(NC(=O)c2cccs2)c2ccccc21,12,0,58*,0,12,-3
Cc1cc(=O)n2nc(N3CCC(C(=O)NCC(C)c4ccccc4)CC3)sc2n1 (stereo not given),3,0,0,10*,-1,0
O=C(NCCN1CCOCC1)/C(=C/c1ccco1)NC(=O)c1ccccc1,-3,0,5,3,160,1
Cc1ccc2[nH]c(=O)c(C(c3nnnn3CC3CCCO3)N3CCCc4ccccc43)cc2c1 (stereo not given),20,1,11,19*,-4,12
CNc1c(NC(=O)c2ccc3c(c2)OCO3)c(=O)oc2ccccc12,6,-1,0,-1,-15,6
CCCC#CCN1CCN(C23CC4CC(CC(C4)C2)C3)CC1,6,-1,2,3,128,1
NC(N)=NS(=O)(=O)c1ccc(N/C=C\C(=O)c2ccncc2)cc1,7,2,4,244*,2,3
C#CCOCCOCCOCCNc1nc(N2CCN(C(=O)CCCCCCCCCCNC(=O)Cn3cc(C[C@@H](C)O)nn3)CC2)nc(N2CCN(C(=O)CCCCCCCCCCNC(=O)[C@H](CCCCN)n3cc(C[C@@H](C)CC)nn3)CC2)n1,·,9,-3,13*,-7,-1
O=C(CC1SC(=O)N(c2ccccc2)C1=O)Nc1ccc(Cl)cc1 (stereo not given),31,0,4,22*,59,3
CCN1C(=O)[C@H]2[C@@H](c3ccc(OC)cc3)N[C@]3(CCCN(Cc4ccc(OC)cc4)C3=O)[C@H]2C1=O,·,·,4,·,·,·
O=C(Nc1ccc(N2CCOCC2)c(Cl)c1)c1ccccc1Cl,13,0,-3,19*,-8,-4
COc1ccc(OC)c(C2Nc3ccccc3NC3=C2C(=O)CC(C)(C)C3)c1 (stereo not given),7,2,5,-1,-10,0
O=C(NNC(=S)NC(=O)c1cccnc1)c1ccc(Cl)cc1,-93*,0,8,-3,-4,-2
